Results filed as inconclusive are left out. Unmarked numbers belong to inactive results. Active and inactive are the calls of the source. The call rests on the fitted dose curve; in most records, active means well fitted activation curve with a large enough effect; inconclusive means small, poorly fitted or top-dose-only effect; inactive means no such curve, though single readings can be large or run the other way.
Potency means the concentration at half of the fitted maximal effect.

The nature of the assay: Activators of T cell receptors: Hit Validation. On activation: 0% is about no effect. The following applies: primary human leukocytes, cytokine release by HTRF, 48 h, TCR-stimulated with anti-CD3 beads; series mostly up to 46.1 µM; activation: at the top concentration. In short, it runs like this: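 Primary human leukocytes incubated 48 hr with anti-CD3 beads plus compound, without co-stimulation. Secreted IL-2 quantified by HTRF (europium cryptate donor, d2 acceptor, 665 nm emission).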
In general terms: Time-resolved FRET reads energy transfer from a long-lived donor to a nearby acceptor.
With `CC(=O)Nc1ccc(NC(=O)C(C)OC(=O)c2c(NC(C)=O)sc(C)c2C)cc1` (configuration not stated), the “activation” value was 5.47%.

Consider `COc1ccc(C(=O)/C=C(\C)Nc2ccc(NC(C)=O)cc2)cc1`, for which the “activation” value was -0.292%.

As to `CCOC(=O)c1ncn2c1[C@@H]1CCNC1C(=O)c1cc(OC)ccc1-2` (some centres not stated), the “activation” value is -4.11%.

For `Nn1c(SCc2ccccc2F)nnc1-c1ccccn1`, the “activation” value is 6.47%.

On to `CN(C)c1cccc(C(=O)N(Cc2ccccc2)Cc2ccccc2)c1`, for which the “activation” value was 1.38%.

For the compound `O=C(O)c1ccccc1-c1c2cc(I)c(=O)c(I)c-2oc2c(I)c(O)c(I)cc12`, the Potency was 0.996 µM (active).

For the compound `Cc1ccc(NC(=O)CN(C)C(=O)COC(=O)c2nccnc2N)cc1`, the “activation” value is 7.01%.

As for `Cc1ccc(NC(=S)c2ccc(N(C)C)cc2)cc1`, the “activation” value is 2.2%.

Consider `COc1ccc(CN(C)C(C)C(=O)N(C)CC(=O)Nc2ccc(C)cc2)cc1F` (configuration not stated), for which the “activation” value is 1.21%.

As to `Cn1nc(C(F)(F)F)cc1-c1ccc(S(N)(=O)=O)s1`, the “activation” value was 8.89%.

As to `Cc1cc(OCC(=O)OCC(=O)NCC2CCCO2)ccc1Cl` (configuration not stated), the “activation” value is 26.6%.

On to `CCN(C(=O)CSc1nnc(C2CC2)n1-c1ccccc1)C1CCS(=O)(=O)C1` (configuration not stated), for which the “activation” value was -6.94%.

As for `CC(C)c1nnc(SCC(=O)N2CCOCC2)n1C`, the “activation” value was 0.107%.

For `O=C(NCCCNCc1ccccc1)/C(=N\O)c1ccccc1`, the “activation” value is 6.08%.

Turning to `Cc1ccc(NS(=O)(=O)c2ccc(C)c(C(=O)NCC(c3ccccc3)N(C)C)c2)cc1` (configuration not stated), the “activation” value was 6.06%.

With `COc1cc(N=c2ssnc2Cl)c(OC)cc1Cl`, the “activation” value is 9.47%.

As for `COc1cc(/C=C/C(=O)O)cc(OC)c1OC`, the “activation” value was 6.91%.

With `O=C1N=C(O)CN1/N=C/c1ccc(-c2ccc([N+](=O)[O-])cc2)o1`, the “activation” value was 3.53%.

For the compound `Cc1noc(C)c1C(=O)OC(C)C(=O)N1CCc2ccccc21` (configuration not stated), the “activation” value was 4.82%.

Consider `CN=c1nc(-c2ccccc2)n(-c2ccccc2)s1`, for which the “activation” value was 12.5%.

Take `CCN(CC)c1ccc2nc3ccccc3[n+](CC)c2c1`: the Potency was 4.99 µM (active).

Turning to `CN(C)CCC[C@]1(c2ccc(F)cc2)OCc2cc(C#N)ccc21`, the “activation” value was 10.7%.

In the case of `Cc1cc(Cl)ccc1OCC(=O)OCC(=O)Nc1cccnc1Cl`, the “activation” value was 4.56%.

In the case of `N#Cc1ccc(CN2CCN(C(=O)c3ccc(S(=O)(=O)NCc4ccco4)cc3)CC2)cc1`, the “activation” value is 9.02%.

Consider `CN1C(=O)c2ccccc2Sc2ccc(NC(=O)N3CCOCC3)cc21`, for which the “activation” value is -1.97%.

For `CN(C)S(=O)(=O)c1ccc2oc(SCC(=O)c3c(N)n(C4CC4)c(=O)[nH]c3=O)nc2c1`, the “activation” value was 6.21%.

As for `CC(NC(=S)NCCN1CCOCC1)C12CC3CC(CC(C3)C1)C2` (configuration not stated), the “activation” value is -1.44%.
